Assay results reported in PubChem BioAssay (Tox21).
Results filed as inconclusive are left out. Active and inactive are the calls of the source. Unless noted, the call rests on the fitted dose curve; in most records, active means well fitted curve in the direction sought with a large enough effect in the repeat runs; inconclusive means weak or mixed curves; inactive means no such curve, though single readings can be large; an effect the other way counts as inactive or inconclusive.

Assays:
[1] = molecular target: Progesterone receptor (Homo sapiens) (UniProt P06401); test: qHTS assay to identify small molecule agonists of the progesterone receptor (PR) signaling pathway (AID 1346784; calls by dose curve; further: nearly all actives have a fitted effect of over 30% in size)
Chain of Progesterone receptor (Homo sapiens) (P06401 whole entry, looked up): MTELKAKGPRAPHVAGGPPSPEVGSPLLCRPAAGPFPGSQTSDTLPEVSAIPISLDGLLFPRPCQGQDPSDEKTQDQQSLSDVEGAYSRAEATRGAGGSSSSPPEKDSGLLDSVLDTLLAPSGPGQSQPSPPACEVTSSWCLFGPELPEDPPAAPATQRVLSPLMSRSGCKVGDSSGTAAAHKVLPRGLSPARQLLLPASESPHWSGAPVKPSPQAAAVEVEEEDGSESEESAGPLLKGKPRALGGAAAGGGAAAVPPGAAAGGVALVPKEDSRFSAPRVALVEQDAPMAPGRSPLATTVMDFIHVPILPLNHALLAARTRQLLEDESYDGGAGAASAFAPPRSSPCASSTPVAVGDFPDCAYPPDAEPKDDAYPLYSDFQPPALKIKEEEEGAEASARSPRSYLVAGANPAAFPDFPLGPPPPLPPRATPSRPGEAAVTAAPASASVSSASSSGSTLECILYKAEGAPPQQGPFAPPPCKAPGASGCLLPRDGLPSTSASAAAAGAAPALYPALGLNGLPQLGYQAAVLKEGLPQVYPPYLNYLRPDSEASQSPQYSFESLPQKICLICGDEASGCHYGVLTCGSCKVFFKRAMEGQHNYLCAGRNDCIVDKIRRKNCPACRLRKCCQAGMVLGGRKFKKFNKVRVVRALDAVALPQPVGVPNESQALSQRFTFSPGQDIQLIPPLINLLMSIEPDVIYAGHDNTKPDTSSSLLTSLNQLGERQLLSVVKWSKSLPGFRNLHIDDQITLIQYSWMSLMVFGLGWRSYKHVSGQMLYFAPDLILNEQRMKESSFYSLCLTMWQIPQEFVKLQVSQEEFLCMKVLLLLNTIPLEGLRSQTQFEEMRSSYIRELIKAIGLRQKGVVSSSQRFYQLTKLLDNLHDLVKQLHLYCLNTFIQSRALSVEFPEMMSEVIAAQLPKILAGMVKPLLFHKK
Outline: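 PR-UAS-bla HEK 293T cells carrying a UAS-driven beta-lactamase reporter were seeded in medium with 2% charcoal-stripped FBS, preincubated 6 hr at 37C, then exposed to compounds in DMSO for 16 hr; agonism was read by LiveBLAzer B/G FRET fluorescence.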

[2] = molecular target: Progesterone receptor (Homo sapiens) (UniProt P06401); test: qHTS assay to identify small molecule antagonists of the progesterone receptor (PR) signaling pathway (AID 1346795; active means well fitted inhibition curve with a large enough effect in the signal ratio in the repeat runs, not every such curve was filed as active; the % refers to the signal ratio)
Outline: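 PR-UAS-bla HEK293T cells carrying a UAS-driven beta-lactamase reporter were plated in medium with 2% charcoal-stripped FBS and rested 6 hr at 37C. Compounds were added with 1 nM R5020 (final) for 16 hr, then FRET substrate loaded 2 hr at room temperature.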

[3] = qHTS assay to identify small molecule antagonists of the progesterone receptor (PR) signaling pathway - cell viability counter screen (AID 1346798); further: series mostly up to about 92 µM; nearly all actives have a fitted effect of over 50% in size
Outline: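 PR-UAS-bla HEK293T cells in medium with 2% charcoal-stripped FBS were treated with compounds plus R5020 for 16 hr at 37C. Cell viability was then read by CellTiter-Glo luminescence after 30 min at room temperature in the same wells.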

[4] = qHTS assay to identify small molecule agonists of the progesterone receptor (PR) signaling pathway - cell viability counter screen (AID 1346799; calls by dose curve; further: nearly all actives have a fitted effect of over 45% in size)
Outline: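 PR-UAS-bla HEK293T cells, 3,000 per well in medium with 2% charcoal-stripped FBS, were preincubated 6 hr at 37C, then exposed to compounds for 16 hr; viability was read as CellTiter-Glo luminescence after 30 min at room temperature.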

[5] = qHTS assay to identify small molecule antagonists of the TGF-beta/Smad signaling pathway - cell viability counter screen (AID 1346824); further: nearly all actives have a fitted effect of over 50% in size
Outline: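 SBE-bla HEK 293T cells were plated overnight at 37 C, then given compounds in DMSO plus TGF-beta1 (added as 0.25 ng/mL solution) for 5 hr. After the bla read, CellTiter-Glo was added to the same wells and luminescence read after 30 min at room temperature.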

[6] = qHTS assay to identify small molecule agonists of the TGF-beta/Smad signaling pathway - cell viability counter screen (AID 1346829); further: top concentration of the series differs between compounds; nearly all actives have a fitted effect of over 45% in size
Outline: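 HEK 293T SBE-bla line, 5 hr compound exposure at 37 C, multiplexed CellTiter-Glo viability read by luminescence.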

[7] = qHTS assay to identify small molecule agonists of the TGF-beta/Smad signaling pathway (AID 1346859; active means well fitted activation curve with a large enough effect in the signal ratio in the repeat runs, not every such curve was filed as active; the % refers to the signal ratio; further: series mostly up to about 77 µM)
Outline: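 HEK 293T cells stably carrying a beta-lactamase reporter driven by the Smad binding element were seeded overnight, exposed to DMSO-dissolved compounds for 5 hr at 37 C, 5% CO2, then loaded with FRET substrate for 2 hr at room temperature.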

[8] = molecular target: Thyrotropin-releasing hormone receptor (Homo sapiens) (UniProt P34981); test: qHTS assay to identify small molecule antagonists of the thyrotropin-releasing hormone receptor (TRHR) signaling pathway (AID 1346877; active means well fitted inhibition curve with a large enough effect in the repeat runs, not every such curve was filed as active; further: series mostly up to about 51 µM)
Chain of Thyrotropin-releasing hormone receptor (Homo sapiens) (P34981 whole entry, looked up): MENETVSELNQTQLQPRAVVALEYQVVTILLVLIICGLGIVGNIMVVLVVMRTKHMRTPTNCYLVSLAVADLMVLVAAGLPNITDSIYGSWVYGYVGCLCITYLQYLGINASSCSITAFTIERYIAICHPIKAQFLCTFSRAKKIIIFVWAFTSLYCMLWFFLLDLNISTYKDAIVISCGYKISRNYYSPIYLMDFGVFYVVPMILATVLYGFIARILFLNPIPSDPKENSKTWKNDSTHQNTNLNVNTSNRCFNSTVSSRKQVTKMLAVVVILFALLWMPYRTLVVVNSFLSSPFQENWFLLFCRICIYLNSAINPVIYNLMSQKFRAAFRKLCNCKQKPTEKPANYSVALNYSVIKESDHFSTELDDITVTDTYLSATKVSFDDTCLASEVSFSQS
Outline: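 Following an 18 h incubation at 37 °C and a 2 h calcium dye load, TRHR-HEK293 cells were exposed to compound (5 min, room temperature) and challenged with TRH, 1 nM final.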

[9] = molecular target: Thyrotropin-releasing hormone receptor (Homo sapiens) (UniProt P34981); test: qHTS assay to identify small molecule agonists of the thyrotropin-releasing hormone receptor (TRHR) signaling pathway (AID 1346891; calls by dose curve; further: series mostly up to about 58 µM)
Outline: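 TRHR-expressing HEK293 cells were plated 18 h at 37 °C/5% CO2, loaded with calcium dye 2 h at 37 °C, then given compound in DMSO; fluorescence was read kinetically for 3 min at 1 s intervals.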
On the % scale 0 is the no-effect control and ±100 the full control effect.

CC(=O)c1cnccn1
inactive: Potency [1] | Potency [2] | Potency [3] | Potency [4] | outcome [5] | outcome [6] | outcome [7] | outcome [8] | Potency [9]

CCN[C@H]1C[C@H](C)S(=O)(=O)c2sc(S(N)(=O)=O)cc21
inactive: Potency [1] | Potency [2] | Potency [3] | Potency [4] | outcome [6] | outcome [7] | outcome [8] | Potency [9]

Cc1cc(C)c(N=Nc2c(O)c(S(=O)(=O)O)cc3cc(S(=O)(=O)O)ccc23)cc1C
inactive: activity change, negative = inhibition [2] 2.15% [at 8.39 µM] | activity change, negative = cytotoxicity [3] 1.98% [at 8.39 µM] | activity change, negative = cytotoxicity [4] 0% [at 8.39 µM] | viability change, negative = cytotoxic [5] -0.1% [at 6.97 µM] | activity change, negative = cytotoxicity [6] -4.86% [at 6.97 µM] | activation [7] 0.0984% [at 6.97 µM]

CC[C@H]1OC(=O)[C@H](C)[C@@H](O[C@H]2C[C@@](C)(OC)[C@@H](O)[C@H](C)O2)[C@H](C)[C@@H](O[C@@H]2O[C@H](C)C[C@H](N(C)C)[C@H]2O)[C@](C)(OC)C[C@@H](C)C(=O)[C@H](C)[C@@H](O)[C@]1(C)O
inactive: Potency [1] | Potency [2] | Potency [3] | Potency [4] | outcome [5] | outcome [6] | outcome [7] | outcome [8] | Potency [9]

Clc1cc(Cl)cc(Cl)c1
inactive: Potency [1] | Potency [2] | Potency [3] | Potency [4] | outcome [5] | outcome [6] | outcome [7] | outcome [8] | Potency [9]

CC(=O)Oc1cccc(C)c1
inactive: Potency [1] | Potency [2] | Potency [3] | Potency [4] | outcome [6] | outcome [7] | outcome [8] | Potency [9]

CCCCOCCOC(=O)CCCCCCCCC(=O)OCCOCCCC
inactive: Potency [1] | Potency [2] | Potency [3] | Potency [4] | outcome [5] | outcome [6] | outcome [7] | outcome [8] | Potency [9]

C[N+](C)(C)CCCCCCCCCC[N+](C)(C)C
inactive: Potency [3] | Potency [4] | outcome [6] | outcome [7]

Nc1ccncc1N
inactive: Potency [1] | Potency [2] | Potency [3] | Potency [4] | outcome [6] | outcome [7] | outcome [8] | Potency [9]

Cc1c(N)c(=O)n(-c2ccccc2)n1C
inactive: Potency [1] | Potency [2] | Potency [3] | Potency [4] | outcome [5] | outcome [6] | outcome [7] | outcome [8] | Potency [9]

CCOC(=O)c1cnc2c(cnn2CC)c1NN=C(C)C
inactive: Potency [1] | Potency [2] | Potency [3] | Potency [4] | outcome [5] | outcome [6] | outcome [7] | outcome [8] | Potency [9]

CC(=O)C1CCCCC1=O (stereo not given)
inactive: Potency [1] | Potency [2] | Potency [3] | outcome [5] | outcome [6] | outcome [7] | outcome [8] | Potency [9]

CCCCOCCOC(=O)COc1cc(Cl)c(Cl)cc1Cl
inactive: Potency [1] | Potency [2] | Potency [3] | Potency [4] | outcome [5] | outcome [6] | outcome [7] | outcome [8] | Potency [9]
